The values that follow come from article PMC6451091, “NextPBM: a platform to study cell-specific transcription factor binding and cooperativity”.

Test [1] deals with PU.1 (IVT) (UniProt P17947 1-270). Briefly: protein-binding microarray (PBM); 20 mM HEPES pH 7.9, 100 mM NaCl, 1 mM DTT, 0.2 mg/mL BSA, 0.02% Triton X-100, 2% milk, 0.4 mg/mL salmon testes DNA; 1 h; temperature not stated; high values mean tight binding. To be noted: dsDNA, one strand shown. An outline of the steps:
(§1)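 Untagged full-length PU.1 was produced by coupled human in vitro transcription/translation and incubated for 1 h on custom double-stranded DNA microarrays in HEPES pH 7.9 containing 100 mM NaCl, 2% milk and salmon testes DNA. Each array carried 20-bp genomic sites and single-nucleotide variants, with 10 probes per site (5 per orientation). Bound protein was detected with anti-PU.1 followed by a fluorescent secondary antibody. Binding values are z-scores calculated from scanned fluorescence after linear-regression normalisation.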

For test [2] the target is unchanged. Described as above. To be noted: dsDNA, one strand shown. The procedure, abridged:
as §1
This is another data set of the same source.

Whole data set: some 3,700 sequences, median “z-score” near 4, cut for the highest 2% near 8.4. This is one part of a sample in which the highest values are shown more often than they occur.

With “GCCTAGCACAAAAAGAGGAAGTCAAACAAGTGCTAGGTCTTGATTCGCTTGACGCTGCTG”, the binding signal in test [1] was 8.71 z-score.
Still for that read-out and setting: the figure for “GCCTAGCACGAAAAGAGGAAGTCAAACGAGTGCTAGGTCTTGATTCGCTTGACGCTGCTG” is 8.02 z-score; for “GCCTAGCACAAAAAGAGGAAGTCAAACTAGTGCTAGGTCTTGATTCGCTTGACGCTGCTG” it is 8.48 z-score.
Same read-out and setting: the figure for “GCCTAGCACGAAAAGAGGAAGTCAAACTAGTGCTAGGTCTTGATTCGCTTGACGCTGCTG” is 8.35 z-score.
Still for that read-out and setting: in the case of “GCCTAGCACAAAAACAGGAAGTCAAAGGAGTGCTAGGTCTTGATTCGCTTGACGCTGCTG” it was 7.11 z-score; in that of “GCCTAGCACGGAAAGAGGAAGTCAAACTAGTGCTAGGTCTTGATTCGCTTGACGCTGCTG”, 7.68 z-score.
“GCCTAGCACAAAAAGAGGAAGAGAAACTAGTGCTAGGTCTTGATTCGCTTGACGCTGCTG”: the binding signal in test [1] worked out at 5.79 z-score.
The same measure, in the same setting: in the case of “GCCTAGCACAGAAAGAGGAAGTCAAAACAGTGCTAGGTCTTGATTCGCTTGACGCTGCTG” it was 7.68 z-score; in that of “GCCTAGCACAAAAAGAGGAAGGGAAACTAGTGCTAGGTCTTGATTCGCTTGACGCTGCTG”, 5.12 z-score.
In test [2], “GCCTAGCACAAAAAAAGGAAGTCCTTGTGGTGCTAGGTCTTGATTCGCTTGACGCTGCTG” registered a binding signal of 6.48 z-score.
Same read-out and setting: the figure for “GCCTAGCACTTGGTCAGGAAGTGAAACTGGTGCTAGGTCTTGATTCGCTTGACGCTGCTG” is 1.38 z-score.
Regarding “GCCTAGCACAGAAAGAGGAAGTCACAAGGGTGCTAGGTCTTGATTCGCTTGACGCTGCTG”, in test [1], the binding signal was 7.68 z-score.
“GCCTAGCACGAAAGAGGGAAGTGAAAGTCGTGCTAGGTCTTGATTCGCTTGACGCTGCTG” returned a binding signal in test [2] of 5.25 z-score.
With “GCCTAGCACGATATGAGGAACTGAAAGCTGTGCTAGGTCTTGATTCGCTTGACGCTGCTG”, in test [2], the binding signal worked out at 4.06 z-score.
Still for that read-out and setting: the figure for “GCCTAGCACAATAAAGGGAAGTGACTGCTGTGCTAGGTCTTGATTCGCTTGACGCTGCTG” is 5.43 z-score.
“GCCTAGCACAAAAAAAGGAACGGGCTAGAGTGCTAGGTCTTGATTCGCTTGACGCTGCTG” gave a binding signal in test [1] of 1.48 z-score.
As for “GCCTAGCACAAAAAGAGGAAATGAAAAGAGTGCTAGGTCTTGATTCGCTTGACGCTGCTG”, the binding signal in test [2] was 6.67 z-score.
Still for that read-out and setting: the figure for “GCCTAGCACAGAAAGAGGAACTGACTGACGTGCTAGGTCTTGATTCGCTTGACGCTGCTG” is 6.61 z-score; for “GCCTAGCACTGAAAAGGGAAGTGAGGAAGGTGCTAGGTCTTGATTCGCTTGACGCTGCTG” it is 5.34 z-score; for “GCCTAGCACGAGAAGAGGAAGTAGAACAAGTGCTAGGTCTTGATTCGCTTGACGCTGCTG” it is 6.62 z-score.
For “GCCTAGCACAAAAAGAGGAAGTAAAAGACGTGCTAGGTCTTGATTCGCTTGACGCTGCTG”, the binding signal in test [1] is 8.93 z-score.
In test [2], “GCCTAGCACAAAAAGAGGAAGGGAGTAGAGTGCTAGGTCTTGATTCGCTTGACGCTGCTG” gave a binding signal of 4.77 z-score.
In the case of “GCCTAGCACAAAAAGAGGAAGTAGAGAACGTGCTAGGTCTTGATTCGCTTGACGCTGCTG”, in test [1], the binding signal was determined as 8.97 z-score.
Sequence “GCCTAGCACAAAAAAAGGAAGTGGTAAACGTGCTAGGTCTTGATTCGCTTGACGCTGCTG” returned a binding signal in test [2] of 6.51 z-score.
On to “GCCTAGCACACGAAGAGGAAGTAAAAGGCGTGCTAGGTCTTGATTCGCTTGACGCTGCTG”, for which the binding signal in test [2] came to 6.54 z-score.
The same measure, in the same setting: in the case of “GCCTAGCACCGAAAGGGGATGTGCTAAACGTGCTAGGTCTTGATTCGCTTGACGCTGCTG” it was 1.8 z-score; in that of “GCCTAGCACTATATAGGGAAGTGGGATTCGTGCTAGGTCTTGATTCGCTTGACGCTGCTG”, 4.85 z-score.
In the case of “GCCTAGCACTAAATGAGGAAGTGACAGCTGTGCTAGGTCTTGATTCGCTTGACGCTGCTG”, in test [1], the binding signal came out at 7.57 z-score.
In test [1], “GCCTAGCACAATGGCAGGAAGTGAAATCAGTGCTAGGTCTTGATTCGCTTGACGCTGCTG” gave a binding signal of 2.15 z-score.
As for “GCCTAGCACCGAAAGGGGAAGTGCTAAAAGTGCTAGGTCTTGATTCGCTTGACGCTGCTG”, in test [1], the binding signal was determined as 6.97 z-score.
Regarding “GCCTAGCACGAAAAGGGGAAGTGCTGGGGGTGCTAGGTCTTGATTCGCTTGACGCTGCTG”, the binding signal in test [1] is 7.77 z-score.
As to “GCCTAGCACGAAAGGAGGAAGTGGAGGGTGTGCTAGGTCTTGATTCGCTTGACGCTGCTG”, the binding signal in test [2] is 5.92 z-score.
For the sequence “GCCTAGCACGAAAAGCGGAAGTGGTGTGGGTGCTAGGTCTTGATTCGCTTGACGCTGCTG”, the binding signal in test [1] is 8.61 z-score.
“GCCTAGCACCAAAAAGGGAAGTGGAAGCTGTGCTAGGTCTTGATTCGCTTGACGCTGCTG” gave a binding signal in test [2] of 6.2 z-score.
The sequence “GCCTAGCACCAAAAGCGGAAGTGGTGCCTGTGCTAGGTCTTGATTCGCTTGACGCTGCTG” showed a binding signal in test [1] of 8.56 z-score.
Same read-out and setting: the figure for “GCCTAGCACCAAAAAAGGAAGTGGCTGTGGTGCTAGGTCTTGATTCGCTTGACGCTGCTG” is 5.51 z-score.
In test [1], “GCCTAGCACAAAAAAAGGAAAGGAAAGTAGTGCTAGGTCTTGATTCGCTTGACGCTGCTG” yielded a binding signal of 1.27 z-score.
On the same count and under the same terms, the figure for “GCCTAGCACAAAATGAGGAAGTGAGCTAAGTGCTAGGTCTTGATTCGCTTGACGCTGCTG” is 7.94 z-score; for “GCCTAGCACAAAATGAGGAAGTGTGATTAGTGCTAGGTCTTGATTCGCTTGACGCTGCTG” it is 7.8 z-score; for “GCCTAGCACAAAATGAGGAAGTTGGATGGGTGCTAGGTCTTGATTCGCTTGACGCTGCTG” it is 8.35 z-score.
“GCCTAGCACAAAATGAGGAAGTGCTTCTAGTGCTAGGTCTTGATTCGCTTGACGCTGCTG”: the binding signal in test [1] was found to be 8.37 z-score.
“GCCTAGCACAAAATGAGGAAGTAATTCCTGTGCTAGGTCTTGATTCGCTTGACGCTGCTG”: in test [1], the binding signal was found to be 8.66 z-score.
In the case of “GCCTAGCACAAAATGAGGAAGTACCCTCTGTGCTAGGTCTTGATTCGCTTGACGCTGCTG”, the binding signal in test [1] is 8.28 z-score.
For “GCCTAGCACAAAAGGAGGAAGTTGGTTGGGTGCTAGGTCTTGATTCGCTTGACGCTGCTG”, the binding signal in test [1] was found to be 7.62 z-score.
On the same count and under the same terms, the figure for “GCCTAGCACAAAATGAGGAACTGCTGTCTGTGCTAGGTCTTGATTCGCTTGACGCTGCTG” is 6.9 z-score.
The sequence “GCCTAGCACAAAATGAGGAAGTGACTTTGGTGCTAGGTCTTGATTCGCTTGACGCTGCTG” displayed a binding signal in test [1] of 8.87 z-score.
